Source: a collection of fitness landscapes (doi:10.1126/science.1257360)
Over roughly 140,000 sequences, “enrichment ratio after two sorts for PhoP signalling” has its median near 0; the highest 2% begin near 11. Only a selection was taken, and the highest values are over-represented in it overall.

B1: PhoQ; a variant is named by its letters at X, in order, P23837 (parent)
chain: MKKLLRLFFPLSLRVRFLLATAAVVLVLSLAYGMVALIGYSVSFDKTTFRLLRGESNLFYTLAKWENNKLHVELPENIDKQSPTMTLIYDENGQLLWAQRDVPWLMKMIQPDWLKSNGFHEIEADVNDTSLLLSGDHSIQQQLQEVREDDDDAEMTHSVAVNVYPATSRMPKLTIVVVDTIPVELKSSYMVWSWFIYVLSANLLLVIPLLWVAAWWSLRPIEALAKEVRELEEHNRELLNPATTRELTSLVRNLNRLLKSERERYDKYRTTLTDLTHSLKTPLXXLQXXLRSLRSEKMSVSDAEPVMLEQISRISQQIGYYLHRASMRGGTLLSRELHPVAPLLDNLTSALNKVYQRKGVNISLDISPEISFVGEQNDFVEVMGNVLDNACKYCLEFVEISARQTDEHLYIVVEDDGPGIPLSKREVIFDRGQRVDTLRPGQGVGLAVAREITEQYEGKIVAGESMLGGARMEVIFGRQHSAPKDE

Variants of: B1
Test: enrichment ratio after two sorts for PhoP signalling (ratio (wild type AVST 3.29)); higher = more functional
Details: with PhoP (E. coli)

| Variant | enrichment ratio |
| --- | --- |
| FPSQ | ≤ 0.25 |
| YFHS | ≤ 0.25 |
| HESK | ≤ 0.25 |
| PHDG | ≤ 0.25 |
| QHRM | ≤ 0.25 |
| QHDI | 19.6 |
| QHDK | ≤ 0.25 |
| QHDS | 29.2 |
| QHDM | 19.5 |
| QHDG | 110 |
| NHDI | ≤ 0.25 |
| THDG | ≤ 0.25 |
| QHGM | ≤ 0.25 |
| THDI | ≤ 0.25 |
| QHDA | 10.1 |
| LMVM | ≤ 0.25 |
| EFMR | ≤ 0.25 |
| LCAK | ≤ 0.25 |
| IKYG | ≤ 0.25 |
| AISC | 9.79 |
| SAFV | ≤ 0.25 |
| AGNI | ≤ 0.25 |
| PWYG | ≤ 0.25 |
| WEGM | ≤ 0.25 |

| Variant | enrichment ratio |
| --- | --- |
| WQLM | 15.8 |
| WELM | 17.4 |
| WELF | ≤ 0.25 |
| YQNY | ≤ 0.25 |
| YQNS | ≤ 0.25 |
| YQWM | ≤ 0.25 |
| WILM | ≤ 0.25 |
| YQLA | ≤ 0.25 |
| YQLM | 17.7 |
| YQNA | 14.6 |
| WFLM | ≤ 0.25 |
| QISH | 7.86 |
| FCVP | ≤ 0.25 |
| NSRA | 0.539 |
| NGWY | ≤ 0.25 |
| VQWA | ≤ 0.25 |
| NQLM | 6.38 |
| KYLM | ≤ 0.25 |
| TQLM | 22.7 |
| EQLM | ≤ 0.25 |
| SQLM | 21.3 |
| DPLM | ≤ 0.25 |
| MPQH | ≤ 0.25 |
| KFKS | ≤ 0.25 |

| Variant | enrichment ratio |
| --- | --- |
| TDIN | ≤ 0.25 |
| LAGL | ≤ 0.25 |
| SWST | ≤ 0.25 |
| DQAN | ≤ 0.25 |
| AHCY | 12.7 |
| NMCY | ≤ 0.25 |
| VLCY | ≤ 0.25 |
| NHCY | ≤ 0.25 |
| THCY | 1.87 |
| AMCY | 25.2 |
| SYHH | 0.299 |
| IIEM | ≤ 0.25 |
| KTPQ | ≤ 0.25 |
| MTSW | ≤ 0.25 |
| AFCI | ≤ 0.25 |
| AFAG | ≤ 0.25 |
| AFMG | 19.5 |
| AFCG | 11.4 |
| AFVG | 4.66 |
| AFCE | ≤ 0.25 |
| SDVD | ≤ 0.25 |
| FQFY | ≤ 0.25 |
| YCFT | ≤ 0.25 |
| QDDD | ≤ 0.25 |

| Variant | enrichment ratio |
| --- | --- |
| NLAY | ≤ 0.25 |
| GAMS | ≤ 0.25 |
| TPSS | ≤ 0.25 |
| MCLC | 1.65 |
| GNLC | 4.14 |
| MNLA | ≤ 0.25 |
| KCLC | ≤ 0.25 |
| MNLC | 11.7 |
| TNLC | 13.5 |
| RMKH | ≤ 0.25 |
| FPFY | ≤ 0.25 |
| FYFF | ≤ 0.25 |
| FHQK | ≤ 0.25 |
| ATIH | 25.3 |
| AGIH | 16.3 |
| ADIH | ≤ 0.25 |
| TGIH | ≤ 0.25 |
| ANIH | ≤ 0.25 |
| YTIH | ≤ 0.25 |
| HART | ≤ 0.25 |
| WISF | ≤ 0.25 |
| AISF | 13.4 |
| AQSF | 11.9 |
| AKSF | 2.49 |

| Variant | enrichment ratio |
| --- | --- |
| AQHF | ≤ 0.25 |
| ADSF | ≤ 0.25 |
| PMKN | ≤ 0.25 |
| SCIV | 1.12 |
| TGCE | 24.6 |
| GGCE | ≤ 0.25 |
| AGWM | ≤ 0.25 |
| RQQH | ≤ 0.25 |
| RGCE | ≤ 0.25 |
| RQKI | 19.2 |
| RQKH | ≤ 0.25 |
| TGCA | 19.8 |
| AGCK | 16.1 |
| RGCA | ≤ 0.25 |
| GGCA | 6.15 |
| AGGM | ≤ 0.25 |
| GKAG | ≤ 0.25 |
| TPNE | ≤ 0.25 |
| EIDL | ≤ 0.25 |
| VTQY | ≤ 0.25 |
| KAGG | ≤ 0.25 |
| SNFF | ≤ 0.25 |
| AGDI | ≤ 0.25 |
| AGVA | 1.62 |

| Variant | enrichment ratio |
| --- | --- |
| AGDH | ≤ 0.25 |
| AGCA | 15 |
| TGCV | 7.81 |
| RGCK | ≤ 0.25 |
| GGCK | ≤ 0.25 |
| AGCV | 23.6 |
| AGWI | ≤ 0.25 |
| TGCK | 37.2 |
| TGVY | 2.88 |
| AGVY | 18.3 |
| IEAT | ≤ 0.25 |
| WPAK | ≤ 0.25 |
| GFQM | ≤ 0.25 |
| YNLK | ≤ 0.25 |
| DYIY | ≤ 0.25 |
| KRVH | ≤ 0.25 |
| PCSH | ≤ 0.25 |
| ESFE | ≤ 0.25 |
| QFHQ | ≤ 0.25 |
| GIIK | ≤ 0.25 |
| IAHY | ≤ 0.25 |
| VMDH | ≤ 0.25 |
| AGCE | 6.71 |
| AKQM | ≤ 0.25 |

| Variant | enrichment ratio |
| --- | --- |
| QGCM | 1.34 |
| RGCM | ≤ 0.25 |
| AGQM | 15.8 |
| AGCS | 10.8 |
| AHQM | ≤ 0.25 |
| AGCI | 14 |
| YWCL | ≤ 0.25 |
| TGCM | 16.3 |
| AGCL | 15.2 |
| AGWL | ≤ 0.25 |
| YRSY | ≤ 0.25 |
| NQKY | ≤ 0.25 |
| VYPF | 1.11 |
| GMYR | ≤ 0.25 |
| RCYS | ≤ 0.25 |
| YPFH | ≤ 0.25 |
| AGCM | 13.6 |
| AWCM | ≤ 0.25 |
| AGQP | ≤ 0.25 |
| AGCQ | 23 |
| ANCM | 6.06 |
| YWCQ | ≤ 0.25 |
| GNWY | ≤ 0.25 |
| SFTF | ≤ 0.25 |

| Variant | enrichment ratio |
| --- | --- |
| HKIE | ≤ 0.25 |
| QMVR | ≤ 0.25 |
| VRVL | ≤ 0.25 |
| SLVL | 1.22 |
| SSVL | 13.8 |
| SSVA | 10.9 |
| KRVL | ≤ 0.25 |
| FSVL | 11.7 |
| KSVL | ≤ 0.25 |
| TRVL | 11.6 |
| FCVL | 0.336 |
| SHQM | 0.951 |
| ITPF | ≤ 0.25 |
| PVFC | ≤ 0.25 |
| QDST | ≤ 0.25 |
| QTQP | ≤ 0.25 |
| ISEK | ≤ 0.25 |
| KQRD | ≤ 0.25 |
| AYKP | ≤ 0.25 |
| SPCG | 1.67 |
| IQCG | ≤ 0.25 |
| EQCG | ≤ 0.25 |
| SQCG | 24.3 |
| LQCG | ≤ 0.25 |

| Variant | enrichment ratio |
| --- | --- |
| SNCG | 13.5 |
| ERSH | ≤ 0.25 |
| EHYT | ≤ 0.25 |
| MTGR | ≤ 0.25 |
| MMGY | ≤ 0.25 |
| MFGY | ≤ 0.25 |
| ADGY | ≤ 0.25 |
| THGY | 13.8 |
| TDGY | 11.5 |
| TGGY | 7.07 |
| NHGY | ≤ 0.25 |
| MEGY | 11.2 |
| MTGY | 14.4 |
| LTGY | ≤ 0.25 |
| STGY | 8.87 |
| GYHY | ≤ 0.25 |
| MGHH | ≤ 0.25 |
| LMID | ≤ 0.25 |
| YTGY | ≤ 0.25 |
| GTGY | ≤ 0.25 |
| FSGY | ≤ 0.25 |
| KSGY | ≤ 0.25 |
| TSGY | 14.8 |
| TTGY | 20.5 |

| Variant | enrichment ratio |
| --- | --- |
| EHTS | ≤ 0.25 |
| KLNV | ≤ 0.25 |
| PLEP | ≤ 0.25 |
| KFAF | ≤ 0.25 |
| KLER | 0.976 |
| LRTC | ≤ 0.25 |
| GPSH | ≤ 0.25 |
| REFT | ≤ 0.25 |
| WYPR | ≤ 0.25 |
| FIPD | ≤ 0.25 |
| MYLL | ≤ 0.25 |
| IALL | 8.58 |
| AALL | 14.9 |
| AILL | 4.86 |
| HALL | 12.4 |
| HFLL | ≤ 0.25 |
| LFLL | ≤ 0.25 |
| HYLL | ≤ 0.25 |
| MKLL | 11.4 |
| AYLL | ≤ 0.25 |
| AKLL | 14.3 |
| ERET | ≤ 0.25 |
| DVMR | ≤ 0.25 |
| IMCE | ≤ 0.25 |

| Variant | enrichment ratio |
| --- | --- |
| DQPA | ≤ 0.25 |
| YWCG | ≤ 0.25 |
| VLVV | ≤ 0.25 |
| DQYW | ≤ 0.25 |
| CFLG | ≤ 0.25 |
| KMML | ≤ 0.25 |
| KKLL | ≤ 0.25 |
| KMLL | ≤ 0.25 |
| NMLL | ≤ 0.25 |
| HKLL | 1.86 |
| AMLL | 14.2 |
| TKLL | 16.2 |
| VNCN | ≤ 0.25 |
| GPQD | ≤ 0.25 |
| AVMW | ≤ 0.25 |
| AVWI | ≤ 0.25 |
| AVPC | ≤ 0.25 |
| AVMV | 2.94 |
| AVFQ | ≤ 0.25 |
| AVSC | 12.2 |
| AVPS | ≤ 0.25 |
| AVMI | 15.6 |
| AVSK | 16.9 |
| AVTC | 6.81 |

| Variant | enrichment ratio |
| --- | --- |
| AVHP | ≤ 0.25 |
| AVSQ | 14.8 |
| MDVN | ≤ 0.25 |
| FYFS | ≤ 0.25 |
| KVID | ≤ 0.25 |
| GEKS | ≤ 0.25 |
| MTIG | ≤ 0.25 |
| NDGW | ≤ 0.25 |
| SKVW | ≤ 0.25 |
| AVRW | ≤ 0.25 |
| AVNL | ≤ 0.25 |
| AVPI | 2.35 |
| NVAW | ≤ 0.25 |
| AVAW | 22.5 |
| AVMN | 18.8 |
| AVWN | ≤ 0.25 |
| AKAW | ≤ 0.25 |
| AVTK | 17.9 |
| AVTW | 43.5 |
| AVFW | ≤ 0.25 |
| AVPA | ≤ 0.25 |
| LTGM | ≤ 0.25 |
| MQNP | ≤ 0.25 |
| KLMC | ≤ 0.25 |

| Variant | enrichment ratio |
| --- | --- |
| LHAE | ≤ 0.25 |
| DSVM | ≤ 0.25 |
| KHEF | ≤ 0.25 |
| FSFL | 1.26 |
| WYFI | ≤ 0.25 |
| EMFN | ≤ 0.25 |
| SEHM | 23.7 |
| KYHM | ≤ 0.25 |
| YYHM | ≤ 0.25 |
| QEHM | 10.7 |
| TEHM | 58.9 |
| TGHM | 4.7 |
| EAYE | ≤ 0.25 |
| GGYY | ≤ 0.25 |
| AKAM | 13.1 |
| ALWM | ≤ 0.25 |
| ALAM | 12.2 |
| ADAM | 3.24 |
| TLAM | 3.04 |
| ANIM | 4.25 |
| ANAM | 32.2 |
| AIAM | 6.08 |
| AAAM | 10.1 |
